# Measurements: PubChem BioAssay (NCATS)
# Values joined by “and” are separate entries in the source; they are usually repeats but may differ in a detail not shown here. Equal entries are not always repeated. Records with an inconclusive call do not appear. Active and inactive are the calls of the source. Calls come from the whole dose curve.
# Assay: Primary qHTS to identify inhibitors of SARS-CoV-2 cell entry (AID 1645846); note: nearly all actives have a fitted effect of over 45% in size
# Details: SARS-CoV-2 pseudovirus cell entry assay, luminescence; activity change, negative = inhibition: at 57.1 µM (top of the series) unless noted; series mostly up to 57.1 µM
# Outline: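 Entry measured by luciferase signal 48 h after adding SARS-CoV-2-S pseudotyped MLV particles to HEK293-ACE2 cells preincubated 1 h with compounds. Normalisation: bald particles and spike particles.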
# Potency is the fitted concentration of half-maximal effect.
Structure (SMILES),"activity change, negative = inhibition",Potency
CCC(C(=O)OCCN1CCOC(c2ccccc2)C1C)c1ccccc1 (configuration not stated),-21.8%,–
Nc1ccn([C@H]2CC[C@@H](CO)O2)c(=O)n1,–,inactive
Oc1cc(O)c2c(c1)O[C@H](c1ccc(O)c(O)c1)[C@H](O)C2,-5.55%,–
CCCCCCCCCCCCCCCC[N+](C)(C)Cc1ccccc1,–,17.8 µM (active)
CNC(=O)c1cnn(-c2nc(N)c3ncn([C@@H]4O[C@H](CO)[C@@H](O)[C@H]4O)c3n2)c1,–,inactive
CCn1c(=O)c2c(nc(C=Cc3ccc(OC)c(OC)c3)n2C)n(CC)c1=O,–,inactive
CC(=O)OCC(=O)[C@@]12N=C(C)O[C@@H]1C[C@H]1[C@@H]3CCC4=CC(=O)C=C[C@]4(C)[C@H]3[C@@H](O)C[C@@]12C,-14%,inactive
Brc1c(NC2=NCCN2)ccc2nccnc12,–,inactive
CN1CCC(=C2c3ccccc3CC(=O)c3sccc32)CC1,-26%,–
CC(=O)Oc1ccc2c(c1)CC[C@@H]1[C@@H]2CC[C@]2(C)[C@@H](O)CC[C@@H]12,-11%,–
Cc1ccc(Nc2c(F)cccc2Cl)c(CC(=O)O)c1,–,inactive
CCOC(=O)c1cccc(N)c1,-8.06%,–
CC(C)OC(=O)C(C(=O)OC(C)C)=C1SC=CS1,-9.44%,inactive
CN(C)C(=O)Oc1cccc([N+](C)(C)C)c1,-1.02%,–
CCCCC[C@H](O)C=C[C@H]1[C@H](O)CC(=O)[C@H]1CC=CCCCC(=O)O,–,inactive
CC[C@H](NC(C)C)[C@H](O)c1ccc(O)c2[nH]c(=O)ccc12,1.27%,inactive
CN1CCCN=C1COC(=O)C(O)(c1ccccc1)C1CCCCC1 (configuration not stated),4.25%,–
CC(=O)Oc1c(C)c(C)c2c(c1C)CC[C@@](C)(CCC[C@H](C)CCC[C@H](C)CCCC(C)C)O2,–,inactive
C[C@H]1C[C@H]2[C@@H]3CCC4=CC(=O)C=C[C@]4(C)[C@H]3C(=O)C[C@]2(C)[C@@]1(O)C(=O)CO,4.44%,inactive

Structure (SMILES),"activity change, negative = inhibition",Potency
CN1C(=O)CC(c2ccccc2)C1=O (configuration not stated),-27.2%,–
COc1ccc2c(c1OC)C(=O)O[C@@H]2[C@H]1c2c(cc3c(c2OC)OCO3)CCN1C,-12.9%,–
Cc1cc(O)c(C(C)C)cc1Cl,–,inactive
COC(=O)C1=C(C)NC(C)=C(C(=O)OCCCN2CCC(c3ccccc3)(c3ccccc3)CC2)C1c1cccc([N+](=O)[O-])c1 (configuration not stated),–,8.91 µM (active)
C[C@]12CC[C@@H]3c4ccc(O)cc4CC[C@H]3[C@@H]1C[C@@H](O)[C@@H]2O,-20% and -12.5%,–
N[C@H]1CN(c2c(F)cc3c(=O)c(C(=O)O)cn(C4C[C@@H]4F)c3c2Cl)CC12CC2 (some centres not stated),-17.4%,–
C[C@]12CC[C@@H]3c4ccc(O)cc4CC[C@H]3[C@@H]1CCC2=O,–,inactive
NC(N)=NC(=O)c1nc(Cl)c(N)nc1N,-0.658% [at 114 µM],inactive
O=S1(=O)OC(c2ccc(O)cc2)(c2ccc(O)cc2)c2ccccc21,4.87%,–
COc1ccccc1OC(=O)Oc1ccccc1OC,–,inactive
C#C[C@]1(O)CC[C@H]2[C@@H]3[C@H](C)CC4=C(CCC(=O)C4)[C@H]3CC[C@@]21C,-14.1%,inactive
CCCCNc1cc(C(=O)O)cc(S(N)(=O)=O)c1Oc1ccccc1,-16.4%,inactive
O=c1oc2c(O)c(O)cc3c(=O)oc4c(O)c(O)cc1c4c23,-5.97% [at 27.1 µM],inactive
CCOC(=O)c1c(N)sc2c1CCN(Cc1ccccc1)C2,–,inactive
N=C(N)c1ccc2cc(OC(=O)c3ccc(N=C(N)N)cc3)ccc2c1,-3.1%,inactive
CCCCCCCCCCCCOCCOCCOCCOCCOCCOCCOCCOCCOCCO,–,11.2 µM (active)
O=Cc1ccccc1C=O,-7.57%,–
Nc1ccc(C(=O)NCC(=O)O)cc1,4.24%,–
Cc1nnc(C(=O)NC(C)(C)c2nc(C(=O)NCc3ccc(F)cc3)c(O)c(=O)n2C)o1,-86.5% and -69.6%,–
